Results published in the supplement of paper PMC9897528.

system: Scedosporium aurantiacum CBS 136046; assay: growth inhibition relative to DMSO control (OD600); higher = more antifungal activity, active = 80 or more; extreme values may be limits of the assay; details: 5 µM; 72 h; 37 °C
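Further: conidia screened in RPMI 1640 medium under 5% CO2, growth read by spectrophotometer, medium with 0.5% DMSO serving as the untreated reference.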

Growth inhibition, inactive:
C[C@H](NC(CC(=O)c1ccccc1C(F)(F)F)C(=O)O)c1ccccc1 (stereo partly drawn) 2.25%
CNc1nc(=O)[nH]cc1F 2.45%
c1ccc(Cn2c(-c3ccccn3)nc3ccccc32)cc1 14.3%
COCCn1cnc2c(O)nc(Nc3ccccc3)nc21 5.59%
Clc1ccc(Cn2c(CN3CCCC3)nc3ccccc32)cc1 15.5%
COc1c(NC(=O)[C@H]2CC[C@@H](COc3ccc([N+](=O)[O-])cc3)CC2)c(F)cc2c(=O)c(C(=O)O)cn(C3CC3)c12 15.5%
OC(Cn1cncn1)(Cn1cncn1)c1ccc(F)cc1F 29.9%
CCOC(=O)N[C@@H]1CC[C@@H]2[C@@H](C1)C[C@H]1C(=O)O[C@H](C)[C@H]1[C@H]2/C=C/c1ccc(-c2cccc(F)c2)cn1 44.3%
CC(=N)N1CC[C@H](SC2=C(C(=O)O)N3C(=O)[C@@H]([C@@H](C)O)[C@H]3C2)C1 5.55%
C(=C\c1nc2ccccc2[nH]1)/c1ccc2c(c1)OCO2 17.1%
CC1(C)Cc2c(C#N)c(SCCc3ccccc3)nc(N3CCOCC3)c2CO1 27.9%
CCOC(=O)Nc1cc(NC(C)CC(C)CN(CC)CC)c2nc(-c3ccccc3)c(-c3ccccc3)nc2n1 (stereo not drawn) 36.4%
Cn1cncc1[C@@](N)(c1ccc(Cl)cc1)c1ccc2c(c1)c(-c1cccc(Cl)c1)cc(=O)n2C 11.3%
N[C@H](CCC(=O)N[C@@H](Cc1c[nH]c2ccccc12)C(=O)O)C(=O)O 1.28%
CCNC(=O)Nc1cn2c(-c3ncc(CC)cn3)cc(-c3cccnc3)cc2n1 0%
Oc1ccc(NCc2ccccc2OCc2ccccc2)cc1 10%
Nc1nc(NC2Cc3ccc(F)cc3C2)nc(N2CCCCC2)n1 (stereo not drawn) 45.3%
CC(C)N(c1cc(-c2ccccc2)sc1C(=O)O)C(=O)[C@H]1CC[C@H](C)CC1 16.1%
CCN(CC)CCCC(C)Nc1ccnc2cc(Cl)ccc12 (stereo not drawn) 21.6%
COc1cccc(N2CCN(C3=Nc4c(F)cccc4[C@H](CC(=O)O)N3c3cc(C(F)(F)F)ccc3OC)CC2)c1 9.61%
Nc1nc(-c2ccccc2)nc2c1ncn2[C@@H]1O[C@H](COS(=O)(=O)NC(=O)c2ccccc2O)[C@@H](O)[C@H]1O 30%
CC(C)(C)NC(=O)[C@@H]1CN(Cc2cnc3occc3c2)CCN1C[C@@H](O)C[C@@H](Cc1ccccc1)C(=O)N[C@H]1c2ccccc2C[C@H]1O 1.85%
CC(C)(C)c1cccc(-c2nc3cc(C(=N)N)ccc3[nH]2)c1O 17.4%
CC(C)Oc1ccc(-c2nc(-c3cccc4c3CC[C@@H]4NCCO)no2)cc1C#N 25.4%
O=C(/C=C/n1cnc(-c2cc(C(F)(F)F)cc(C(F)(F)F)c2)n1)NNc1cnccn1 26.3%
CCCCCCCc1[nH]c2ccccc2c(=O)c1O 8.25%
O=C(O)C[C@H]1CC[C@H](c2ccc(-c3ccc(Nc4ccc(C(F)(F)F)nc4)cn3)cc2)CC1 12.5%
Nc1nc(O)c2ncn([C@@H]3O[C@H](CO)[C@@H](O)[C@H]3F)c2n1 17.4%
Cc1cc(CCOc2c(C)cc(-c3nnn(C)n3)cc2C)on1 3.61%
OCCCCn1cnc2c(O)nc(NCc3ccc(Cl)c(Cl)c3)nc21 5.51%
C[C@@H](O)[C@H](N)C(=O)NS(=O)(=O)c1cccc(-c2ccc3[nH]ncc3c2)c1 21%
C[C@H]1COc2c(N3CCN(C)CC3)c(F)cc3c(=O)c(C(=O)O)cn1c23 6.31%
Cn1c2ccccc2c(=O)c2c(O)cccc21 6.84%
COc1cc(NS(=O)(=O)c2ccc(C)cc2)c2ncccc2c1 27.9%
O=C(Nc1ccc(Cl)c(C(F)(F)F)c1)C(CCCl)C(=O)Nc1ccc(Cl)c(C(F)(F)F)c1 0%
COc1ccc(C2CNC(=O)C2)cc1OC1CCCC1 (stereo not drawn) 16.6%
Oc1cc(-c2cccc3ccccc23)[nH]n1 7.34%
O=C(O)c1ccc(-c2ccc(O[C@H]3O[C@H](CO)[C@@H](O)[C@H](O)[C@@H]3O)cc2)cc1 10.9%
